This note sets out measurements from PubChem BioAssay (NCATS).

The structures appear in SMILES notation. Results filed as inconclusive are left out. Activity calls are given as the source filed them. Unless noted, calls come from the whole dose curve; as a rule, active = well fitted curve in the direction sought with a large enough effect; inconclusive = small, poorly fitted or top-dose-only effect, or another doubt; inactive = no such curve, though single readings can be large; an effect the other way counts as inactive or inconclusive.

Assay [1] is described as follows: Validation screen for small molecules that induce genotoxicity in human embryonic kidney (HEK293T) cells expressing luciferase-tagged ELG1 (AID 493106). Note: 0% is about no effect. The settings on record: luminescence; series mostly up to 46.1 µM. In short, it runs like this: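 ELG1-luciferase reporter readout (ONE-Glo, 30 min, room temperature) after 16 hr compound treatment at 37 °C of HEK293T cells at 2,000 per well. Rising luminescence flags genotoxic stress.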

Assay [2] deals with ATPase family AAA domain-containing protein 5 (Homo sapiens) (UniProt Q96QE3). Put plainly: Validation screen for small molecules that inhibit ELG1-dependent DNA repair in human embryonic kidney (HEK293T) cells expressing luciferase-tagged ELG1 (AID 493107). Note: nearly all actives have a fitted effect of over 70% in size. Note: potency is the fitted concentration of half-maximal effect. The settings on record: HEK293T ELG1-luciferase level, luminescence, 5-fluorouridine co-treatment, 16 h; series mostly up to 46.1 µM. In short, it runs like this:
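Luciferase read-out, ONE-Glo, 30 min at room temperature, follows 16 h co-exposure at 37 C of compound and the DNA-damaging agent 5-fluorouridine. Cells: HEK293T with ELG1-luciferase fusion, 2,000 per well, DMSO as vehicle.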

A short description of assay [3]: Nrf2 qHTS screen for inhibitors: Validation (AID 493153; active = well fitted inhibition curve with a large enough effect in the main read-out, with a control signal flat, not every such curve was filed as active). The settings on record: A549 ARE-Fluc reporter, 18-24 h; viability change: measured here: cytotoxicity max response; luciferase luminescence, at 46.1 µM (top of the series). In short, it runs like this:
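Concentration-response on A549 ARE_Fluc reporter cells exposed 18-24 h at 37 C, 5% CO2. Cytotoxicity read first by CellTiter-Fluor fluorescence (Ex 405/Em 525), then Nrf2 inhibition by BugLite luminescence after 15 min.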

Assay [4] can be described thus: qHTS for Inhibitors of Cell Surface uPA Generation: Validation Assay (AID 493164).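 Note: RAW 264.7 macrophage cells exposed to compound for 18 h; 0% is about no effect.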 To be noted: mouse cells, plasminogen activation; series mostly up to 38.3 µM. A digest of the protocol: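 ATP-Lite luminescence read-out: ATP remains high when uPA activity-dependent LF translocation into the cytoplasm is blocked. RAW 264.7 cells, 18 h compound exposure at 37 C; 7-point titration, 2.45 nM to 38.3 uM final.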

For assay [5], the target named is Phosphoglycerate kinase, glycosomal (Trypanosoma brucei brucei) (UniProt P07378). The experiment in a line: qHTS Validation Assay to Find Inhibitors of Phosphoglycerate Kinase (AID 504547).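 Note: control wells lack PGK and mark full inhibition.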 To be noted: enzymatic PGK inhibition, coupled luminescence read-out; series mostly up to 57.5 µM. In short, it runs like this: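 Compounds are pinned into the substrate/PGK mixture, and GAPDH (100nM final) is added to start the reaction by producing 1,3-BPG. After 60 minutes at room temperature, Kinase-Glo Plus is added and luminescence is measured 10 minutes later.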
Chain of Phosphoglycerate kinase, glycosomal (Trypanosoma brucei brucei) (P07378 whole entry, looked up): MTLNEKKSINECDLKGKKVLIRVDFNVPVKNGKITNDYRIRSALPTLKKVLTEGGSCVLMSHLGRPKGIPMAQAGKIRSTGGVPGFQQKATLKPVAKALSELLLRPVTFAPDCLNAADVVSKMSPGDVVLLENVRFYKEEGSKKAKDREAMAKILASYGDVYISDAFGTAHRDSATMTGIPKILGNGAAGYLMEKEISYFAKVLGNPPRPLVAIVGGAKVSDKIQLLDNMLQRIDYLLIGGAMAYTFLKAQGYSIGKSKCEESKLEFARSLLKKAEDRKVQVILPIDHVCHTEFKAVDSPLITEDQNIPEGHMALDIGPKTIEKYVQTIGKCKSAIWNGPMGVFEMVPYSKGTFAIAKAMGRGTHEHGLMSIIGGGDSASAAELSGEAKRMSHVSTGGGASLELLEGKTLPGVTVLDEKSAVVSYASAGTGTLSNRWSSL
(qHTS replaces the single test concentration by a dilution series.)

Assay [6] deals with phosphoglycerate mutase (Leishmania major) (UniProt Q4Q090). Put plainly: qHTS Validation Assay to Find Inhibitors of Phosphoglycerate Mutase (AID 504548). Note: % is set by controls: 0 for no effect and ±100 for the full control effect. To be noted: biochemical enzyme activity; series mostly up to 57.5 µM. In short, it runs like this: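 Lm PGAM at 1.25 nM final with substrate in 100 mM TEA pH 7.6, 5 mM MgCl2, 0.01% Tween-20; 45 min at room temperature. Kinase-GloPlus added, 10 min, end-point luminescence read.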
Chain of phosphoglycerate mutase (Leishmania major) (Q4Q090 1-553): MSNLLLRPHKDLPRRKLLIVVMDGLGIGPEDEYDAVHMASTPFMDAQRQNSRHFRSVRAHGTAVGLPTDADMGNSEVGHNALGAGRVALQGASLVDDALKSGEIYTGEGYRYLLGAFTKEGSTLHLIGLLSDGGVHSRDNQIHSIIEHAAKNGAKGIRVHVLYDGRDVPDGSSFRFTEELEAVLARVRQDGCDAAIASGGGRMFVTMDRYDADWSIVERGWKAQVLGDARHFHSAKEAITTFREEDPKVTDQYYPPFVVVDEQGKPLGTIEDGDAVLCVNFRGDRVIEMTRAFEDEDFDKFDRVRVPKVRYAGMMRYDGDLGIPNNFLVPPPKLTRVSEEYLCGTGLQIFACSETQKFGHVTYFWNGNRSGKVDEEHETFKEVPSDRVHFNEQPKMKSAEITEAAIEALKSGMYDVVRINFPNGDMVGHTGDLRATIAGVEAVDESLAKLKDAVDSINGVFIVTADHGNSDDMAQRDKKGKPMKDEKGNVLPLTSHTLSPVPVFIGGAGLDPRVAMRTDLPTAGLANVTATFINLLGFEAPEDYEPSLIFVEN

Assay [7] has as its target Galactokinase (Homo sapiens) (UniProt P51570). Put plainly: qHTS Validation Assay for Inhibitors of Human Galactokinase (GALK) (AID 493189). Note: 0% is about no effect. The settings on record: purified human GALK enzyme activity, qHTS 7-point titration; series mostly up to 57.5 µM. A digest of the protocol: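 GALK (5 nM) with 35 uM ATP and 100 uM galactose in HEPES pH 8.0 with MgCl2, NaCl, DTT and BSA. Reaction ran 1 h at room temperature. Residual ATP read by Kinase-Glo Plus luminescence.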

Assay [8] is described as follows: Validation screen for small molecules that induce DNA re-replication in SW480 colon adenocarcinoma cells (AID 504364). Note: 0% is about no effect. The settings on record: DNA re-replication phenotype (high-content imaging); series mostly up to 46.1 µM. A digest of the protocol: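 Image-based DNA content read-out: Hoechst stain 40 min, total nuclear fluorescence intensity (ex 405 nm, em 500-530 nm) after 48 h compound exposure of 250 SW480 cells/well at 37 C, 5% CO2, versus DMSO vehicle.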

Assay [9] has as its target Thyrotropin-releasing hormone receptor (Homo sapiens) (UniProt P34981). The experiment in a line: qHTS for Small Molecule Agonists and Allosteric Enhancers of Human TRH Receptor: Validation Screen for Agonists (AID 493127;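 active = calcium activation more than 3 SD above the typical response in the agonist read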;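 note: intracellular calcium rise by fluo-8 fluorescence before TRH EC20 addition; 0% is about no effect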). The settings on record: TRH receptor agonist cell assay; at 2 µM; stronger effect = higher value. In short, it runs like this:
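Compound-evoked intracellular calcium release in fluo-8-loaded TRHR cells, read kinetically on FDSS (Ex 480/Em 530, 1 s/cycle) after 23 nL pintool transfer. Agonist phase preceded 10 nM TRH EC20 addition.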

In assay [10] the target is Peptidyl-prolyl cis-trans isomerase NIMA-interacting 1 (Homo sapiens) (UniProt Q13526). The experiment in a line: qHTS Validation Assay to Find Inhibitors of Pin1 (AID 504536; active = well fitted inhibition curve with a large enough effect in the polarisation, with a control signal flat, not every such curve was filed as active; the % refers to the polarisation;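 note: 0% = full Pin1 enzyme wells and -100% = no-enzyme wells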). To be noted: Pin1 fluorescence polarization peptide binding assay; series mostly up to 57.5 µM. In short, it runs like this: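 Fluorescence polarization competition: compounds (titration) displace HiFluor-488-labeled Pin1-1b peptide from Pin1 (0.3 uM final) in pH 7.5 HEPES buffer with DTT, 10 min at room temperature; %Activity normalized to no-enzyme wells, curves fitted.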
Chain of Peptidyl-prolyl cis-trans isomerase NIMA-interacting 1 (Homo sapiens) (Q13526 whole entry, looked up): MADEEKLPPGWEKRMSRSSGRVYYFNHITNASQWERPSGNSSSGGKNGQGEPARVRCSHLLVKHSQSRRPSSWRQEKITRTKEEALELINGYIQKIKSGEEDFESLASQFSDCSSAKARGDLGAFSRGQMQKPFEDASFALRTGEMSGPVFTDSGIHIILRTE

Chain of ATPase family AAA domain-containing protein 5 (Homo sapiens) (Q96QE3 whole entry, looked up, the tested form may be a part): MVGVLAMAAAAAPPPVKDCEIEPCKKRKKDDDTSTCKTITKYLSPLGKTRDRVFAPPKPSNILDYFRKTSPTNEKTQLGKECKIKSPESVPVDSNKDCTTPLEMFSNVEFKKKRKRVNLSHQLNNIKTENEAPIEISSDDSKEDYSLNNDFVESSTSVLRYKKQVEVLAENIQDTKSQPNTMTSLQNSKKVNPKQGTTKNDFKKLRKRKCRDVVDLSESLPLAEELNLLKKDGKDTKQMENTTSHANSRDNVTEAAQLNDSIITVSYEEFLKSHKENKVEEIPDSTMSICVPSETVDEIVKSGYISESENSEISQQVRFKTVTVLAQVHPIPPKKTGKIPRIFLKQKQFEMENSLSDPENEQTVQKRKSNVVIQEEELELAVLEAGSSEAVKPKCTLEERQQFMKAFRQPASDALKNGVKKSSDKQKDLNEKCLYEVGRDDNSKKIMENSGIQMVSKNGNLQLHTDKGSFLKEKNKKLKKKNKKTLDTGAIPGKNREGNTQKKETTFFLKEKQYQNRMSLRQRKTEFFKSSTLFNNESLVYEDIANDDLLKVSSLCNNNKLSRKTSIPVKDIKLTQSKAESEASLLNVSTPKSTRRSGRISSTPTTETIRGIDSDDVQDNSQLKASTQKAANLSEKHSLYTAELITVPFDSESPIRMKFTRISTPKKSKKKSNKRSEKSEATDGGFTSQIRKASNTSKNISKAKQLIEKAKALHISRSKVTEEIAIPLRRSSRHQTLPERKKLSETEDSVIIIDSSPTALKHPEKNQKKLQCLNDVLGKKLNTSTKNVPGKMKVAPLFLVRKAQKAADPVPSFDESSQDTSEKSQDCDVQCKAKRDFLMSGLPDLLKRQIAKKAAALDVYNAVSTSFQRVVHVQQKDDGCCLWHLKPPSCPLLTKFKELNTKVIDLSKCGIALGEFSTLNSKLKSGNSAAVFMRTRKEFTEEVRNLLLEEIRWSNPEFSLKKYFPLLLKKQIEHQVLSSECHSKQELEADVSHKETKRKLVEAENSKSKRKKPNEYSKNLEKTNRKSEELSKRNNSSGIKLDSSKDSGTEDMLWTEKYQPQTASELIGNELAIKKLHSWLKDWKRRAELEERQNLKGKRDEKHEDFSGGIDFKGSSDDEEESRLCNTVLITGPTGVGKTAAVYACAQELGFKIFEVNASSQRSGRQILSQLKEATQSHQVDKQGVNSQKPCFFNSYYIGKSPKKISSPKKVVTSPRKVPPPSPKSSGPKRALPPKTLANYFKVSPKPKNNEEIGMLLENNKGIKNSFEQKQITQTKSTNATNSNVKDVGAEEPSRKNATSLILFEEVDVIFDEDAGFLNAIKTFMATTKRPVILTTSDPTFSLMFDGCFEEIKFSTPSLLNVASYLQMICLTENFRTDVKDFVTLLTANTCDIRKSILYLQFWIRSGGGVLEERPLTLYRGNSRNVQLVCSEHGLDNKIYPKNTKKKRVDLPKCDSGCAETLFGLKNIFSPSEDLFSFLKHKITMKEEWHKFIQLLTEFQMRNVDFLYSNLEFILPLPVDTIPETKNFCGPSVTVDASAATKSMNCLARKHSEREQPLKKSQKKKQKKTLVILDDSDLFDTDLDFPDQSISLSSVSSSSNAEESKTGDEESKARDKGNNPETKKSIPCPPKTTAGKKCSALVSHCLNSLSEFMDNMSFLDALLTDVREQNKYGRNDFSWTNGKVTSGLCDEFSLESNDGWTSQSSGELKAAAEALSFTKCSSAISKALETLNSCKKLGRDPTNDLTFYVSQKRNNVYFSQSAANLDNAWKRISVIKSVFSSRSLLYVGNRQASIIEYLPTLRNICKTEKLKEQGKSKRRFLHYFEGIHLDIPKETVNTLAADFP
Chain of Thyrotropin-releasing hormone receptor (Homo sapiens) (P34981 whole entry, looked up): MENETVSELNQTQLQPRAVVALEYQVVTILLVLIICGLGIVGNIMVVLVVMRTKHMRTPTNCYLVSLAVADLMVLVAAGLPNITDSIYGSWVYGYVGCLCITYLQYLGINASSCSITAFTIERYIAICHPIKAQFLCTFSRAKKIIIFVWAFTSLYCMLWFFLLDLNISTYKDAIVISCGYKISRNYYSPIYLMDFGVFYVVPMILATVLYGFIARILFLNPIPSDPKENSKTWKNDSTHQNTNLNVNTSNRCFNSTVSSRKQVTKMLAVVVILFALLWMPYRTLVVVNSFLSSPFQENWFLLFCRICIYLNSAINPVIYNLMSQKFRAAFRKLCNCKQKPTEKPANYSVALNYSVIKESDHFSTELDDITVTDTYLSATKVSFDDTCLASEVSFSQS
Chain of Galactokinase (Homo sapiens) (P51570 whole entry, looked up): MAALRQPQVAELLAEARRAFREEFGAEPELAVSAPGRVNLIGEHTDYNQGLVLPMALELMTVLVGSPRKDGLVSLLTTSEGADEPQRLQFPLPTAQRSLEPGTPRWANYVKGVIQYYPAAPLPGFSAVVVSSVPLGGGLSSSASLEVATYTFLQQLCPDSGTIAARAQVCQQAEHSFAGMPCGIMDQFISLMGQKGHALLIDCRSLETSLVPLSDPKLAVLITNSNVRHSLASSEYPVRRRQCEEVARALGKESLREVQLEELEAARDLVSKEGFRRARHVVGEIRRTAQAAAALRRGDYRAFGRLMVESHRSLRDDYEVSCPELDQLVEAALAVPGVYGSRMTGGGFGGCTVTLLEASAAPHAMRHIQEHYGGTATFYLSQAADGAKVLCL

As for `COC(=O)[C@@H](N)CCCN=C(N)N[N+](=O)[O-]`, the compound was classed as inactive in assay [1], in assay [3], in assay [4], in assay [5] and in assay [6]. In addition, in assay [2], the Potency result was “inactive”. The viability change in assay [3] was -8.47%.
Regarding `C[N+](C)(C)CC(=O)O`, the result in assay [7] and in assay [8] was inactive.
With `Cc1c(C(=O)c2cccc3ccccc23)c2cccc3c2n1[C@H](CN1CCOCC1)CO3`, the outcome in [1], in assay [7], in assay [8], in [5] and in [6] was inactive. Also, the activation in assay [9] was -3.25% (inactive).
With `NC(CCP(=O)(O)O)C(=O)O` (stereo not drawn), the compound was called inactive in assay [1], in assay [3], in [4], in assay [7], in assay [8] and in assay [5]. Moreover, in assay [6], the compound was classed as inactive. Besides, in [2], the Potency result was “inactive”. Also, the activation in assay [9] was -3% (inactive). For the same compound, the viability change in assay [3] was 2.18%.
Take `C[C@@H]1O[C@H](C[N+](C)(C)C)C[C@H]1O`: the Potency result in assay [2] was “inactive”. Also, the activation in assay [9] was 20.8% (inactive). For the same compound, the call in [3], in assay [4], in [7], in [8], in assay [10] and in assay [5] was inactive. Besides, the compound was called inactive in [6]. For the same compound, the viability change in assay [3] was -6.13%.
On to `C/C=C(/C)C(=O)O[C@H]1C(C)=C2[C@H]([C@@H]1OC(=O)CCCCCCC)[C@@](C)(OC(C)=O)C[C@H](OC(=O)CCC)[C@@]1(O)[C@H]2OC(=O)[C@@]1(C)O`, for which the call in assay [1], in assay [4], in assay [5] and in assay [6] was inactive.
On to `c1ccc(C2(c3ccccc3)CC2C2=NCCN2)cc1` (stereo not drawn), for which the compound was classed as inactive in assay [1], in assay [3], in assay [4], in [5] and in assay [6]. Further, the Potency result in assay [2] was “inactive”. The viability change in assay [3] was -1.31%.
As to `O=C(O)Cc1cnc[nH]1`, the outcome in [1], in [3], in assay [4], in assay [7], in [8] and in assay [5] was inactive. For the same compound, the compound was called inactive in assay [6]. Also, the Potency entry in assay [2] was “inactive”. The activation in assay [9] is 0.875% (inactive). The viability change in assay [3] was -0.284%.
`CC[C@@H]1C(=O)OC[C@@H]1Cc1cncn1C`: the call in [7] and in assay [8] was inactive.
Take `O=C(N[C@H]1CN2CCC1CC2)c1ccc(Cl)cc1`: the compound was classed as inactive in [1], in [3], in [4], in assay [5] and in [6]. The Potency entry in assay [2] was “inactive”. In addition, the viability change in assay [3] is -3.51%.
Consider `O=C(Cc1ccc(Cl)c(Cl)c1)N1CCCCC1CN1CCCC1` (stereo not drawn), for which the call in assay [1], in assay [3], in [4], in assay [7], in [8] and in assay [5] was inactive. In assay [6], the outcome was inactive. For the same compound, the Potency entry in assay [2] is “inactive”. Also, the activation in assay [9] was 1.12% (inactive). The viability change in assay [3] was found to be 7.56%.
In the case of `Clc1cnc(Oc2ccc(Oc3ncc(Cl)cc3Cl)cc2)c(Cl)c1`, the call in [1], in [3], in assay [4], in assay [7], in assay [8] and in assay [5] was inactive. The compound was classed as inactive in [6]. In addition, the Potency entry in assay [2] is “inactive”. In assay [3], the viability change worked out at 3.25%.
Take `CN[C@@H](C)[C@H](O)c1ccccc1`: the activation in assay [9] is 3.19% (inactive). Moreover, the call in assay [7] and in assay [8] was inactive.
With `O=C(O)CC[N+](=O)[O-]`, the compound was called inactive in [1], in [4], in assay [7], in [8], in [5] and in assay [6]. In assay [2], the Potency result is “inactive”.
For the compound `C[C@]12CCC3C(CC[C@H]4C[C@H](O)CC[C@]34C)C1CC[C@@H]2C(=O)CO` (stereo partly drawn), the outcome in [1], in assay [4], in [7], in [8], in [5] and in assay [6] was inactive. Besides, in [2], the Potency result is “inactive”. Moreover, the activation in assay [9] is 1.56% (inactive).
Take `CC[C@@]1(O)C(=O)OCc2c1cc1n(c2=O)Cc2cc3ccccc3nc2-1`: the compound was called inactive in [1], in [4], in assay [7], in assay [8], in assay [5] and in assay [6]. Besides, the Potency in assay [2] was 461 nM (active). The activation in [9] is -0.188% (inactive).
Regarding `C[C@@H](N)Cc1cnc[nH]1`, the compound was classed as inactive in [1], in assay [4], in [7], in assay [8], in assay [5] and in assay [6]. In addition, the Potency result in assay [2] was “inactive”. For the same compound, the activation in [9] is 1.12% (inactive).
Consider `COc1ccc2c(c[n+](C)c3c4cc5c(cc4ccc23)OCO5)c1OC`, for which the outcome in assay [1], in assay [4], in assay [7], in assay [10] and in assay [5] was inactive. Moreover, the Potency result in [2] is “inactive”. Moreover, in assay [9], the activation is 0.625% (inactive).
Regarding `CNCCc1ccc(O)c(O)c1`, the result in assay [1], in assay [3], in assay [4], in assay [7] and in assay [10] was inactive. Besides, the Potency entry in assay [2] is “inactive”. Further, the activation in assay [9] was -0.25% (inactive). Further, the viability change in assay [3] was 0.688%.
